Among the data in PubChem BioAssay (Tox21) are Potency and outcome values, retold here.

“And” between values parts separate entries of the source, which are not always exact repeats. Equal entries are not always repeated. Records with an inconclusive call do not appear. Where a call stands in place of a potency, no number is given. Some structures have more than one record in an assay (separate samples or runs), and their calls can disagree. The source made the active and inactive calls. Unless noted, calls follow the shape of the dose curve; as a rule, active = well fitted curve in the direction sought with a large enough effect in the repeat runs; inconclusive = weak or mixed curves; inactive = no such curve, though single readings can be large; an effect the other way counts as inactive or inconclusive.

System in one experiment: not listed separately
Description: qHTS assay to identify small molecule agonists of the retinoic acid receptor (RAR) signaling pathway (AID 1159553). Also: potency is read from the fitted curve at half-maximal effect. Conditions: C3RL4 RARE luciferase reporter, agonist, 6 h; series mostly up to 73.3 µM. An outline of the steps: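 C3RL4 cells carrying a RARE luciferase reporter were plated overnight at 37 C, then exposed to compounds in DMSO for 6 hr at 37 C and 5% CO2. Luminescence was read 30 min after luciferase reagent addition at room temperature.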
On the technique in general: qHTS replaces the single test concentration by a dilution series.
On to `Cc1cc(C)nc(NS(=O)(=O)c2ccc(N)cc2)n1`, for which the Potency entry was “inactive”.
As to `Cc1c(C(=O)O)c(O)cc2c1C(=O)c1c(O)c([C@@H]3O[C@H](CO)[C@@H](O)[C@H](O)[C@H]3O)c(O)c(O)c1C2=O`, the Potency entry was “inactive”.
As to `CC12CCC(CC1)C(C)(C)O2`, the Potency entry is “inactive”.
With `O=c1[nH]cnc2c1ncn2[C@H]1CC[C@@H](CO)O1`, the Potency result was “inactive”.
In the case of `O=C(Nc1ncc([N+](=O)[O-])s1)c1cccs1`, the Potency is 1.06 µM (active).
As to `COc1ccc(C(Cl)=C(c2ccc(OC)cc2)c2ccc(OC)cc2)cc1`, the Potency result was “inactive”.
The same measure, in the same setting: then `Nc1c(N=Nc2ccc(-c3ccc(N=Nc4cc(S(=O)(=O)O)c5ccccc5c4N)cc3)cc2)cc(S(=O)(=O)O)c2ccccc12`, with “inactive”; and `CCCCCCCC(=O)OCC(COC(=O)CCCCCCC)OC(=O)CCCCCCC`, with “inactive”.
As to `O=C1NS(=O)(=O)c2ccccc21`, the Potency entry is “inactive”.
Take `C=C(C)C(=O)OCC(C)O` (stereo unspecified): the Potency entry is “inactive”.
`NC(=O)n1c(O)c(C(=O)c2cccs2)c2cc(Cl)ccc21`: the Potency entry is “inactive”.
The same measure, in the same setting: under `CN(C)C(=S)SC(=S)N(C)C` stands 0.668 µM (active); under `O=C(O)CC(O)C(=O)O` (stereo unspecified), “inactive”.
The same measure, in the same setting: then `O=S1(=O)OC(c2ccc(O)cc2)(c2ccc(O)cc2)c2ccccc21`, with “inactive”.
Same read-out and setting: then `CCCC[P+](CCCC)(CCCC)CCCC`, with “inactive”.
For `CCCCOC(=O)c1ccc(O)cc1`, the Potency was 27.3 µM (active).
In the case of `CCCCCCc1ccc(O)cc1O`, the Potency result is “inactive”.
In the case of `CC(=O)C(=O)O`, the Potency entry is “inactive”.

System in the next experiment: not listed separately
Description: qHTS assay to identify small molecule antagonists of the estrogen related receptor (ERR) signaling pathway - cell viability counter screen (AID 1224818).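 Also: viability measured after 17.5 h of compound exposure.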 The following applies: ERR reporter cell line viability counter screen; series mostly up to 46.1 µM. Put shortly: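 ERR reporter cells plated 6 h at 37 C/5% CO2, then compounds in DMSO pin-transferred and incubated 17.5 h at 37 C. Viability read as CellTiter-Fluor fluorescence after 30 min at 37 C.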
In the case of `Cc1cn([C@H]2C=C[C@@H](CO)O2)c(=O)[nH]c1=O`, the call was inactive.
With `O=C1NC(=O)C(c2ccccc2)(c2ccccc2)N1`, the outcome was inactive.
Still for that read-out and setting: then `CN[C@H]1CC[C@@H](c2ccc(Cl)c(Cl)c2)c2ccccc21`, with “inactive”.
Take `CCCCNC(=O)NS(=O)(=O)c1ccc(C)cc1`: the call was inactive.
Regarding `CC(C)NCC(O)c1ccc(O)c(O)c1` (stereo unspecified), the call was inactive.
`O=c1[nH]cc(F)c(=O)[nH]1`: the outcome was inactive.
The same measure, in the same setting: then `NS(=O)(=O)c1cc2c(cc1Cl)NCNS2(=O)=O`, with “inactive”.

System in another experiment: not listed separately
Description: qHTS assay to identify small molecule antagonists of the estrogen related receptor (ERR) signaling pathway (AID 1224819;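 also: luminescence from an ERR-driven luciferase reporter measured with One-Glo reagent; nearly all actives have a fitted effect of over 50% in size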). Conditions: ERR reporter cell line, luciferase inhibition; series mostly up to 46.1 µM. An outline of the steps:
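ERR reporter cells were plated at 2,000 cells/well and left 6 h at 37 C/5% CO2 before pin-tool transfer of compounds in DMSO. After 18 h at 37 C, One-Glo was added and luminescence was read 30 min later at room temperature.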
Take `CN[C@H]1CC[C@@H](c2ccc(Cl)c(Cl)c2)c2ccccc21`: the Potency result was “inactive”.
The same measure, in the same setting: then `CCCCNC(=O)NS(=O)(=O)c1ccc(C)cc1`, with “inactive”.
On to `CC(C)NCC(O)c1ccc(O)c(O)c1` (stereo unspecified), for which the Potency result is “inactive”.
The same measure, in the same setting: under `NS(=O)(=O)c1cc2c(cc1Cl)NCNS2(=O)=O` stands “inactive”.

System in another experiment: not listed separately
As to the kind of experiment: qHTS assay to identify small molecule agonists of the estrogen related receptor (ERR) signaling pathway (AID 1224820). The following applies: ERR reporter cell line, luciferase agonist mode; series mostly up to 46.1 µM. The source says: National Center for Advancing Translational Sciences [NCATS]
NIH Chemical Genomics Center [NCGC]
U.S. Environmental Protection Agency [EPA]
National Institutes of Environmental Health Sciences [NIEHS]
National Toxicology Program [NTP]
Estrogen related receptors (ERRs), the first orphan nuclear receptors discovered, play an important role in the control of cellular energy metabolism. ERRs are required for high-energy production in response to the environmental challenges. ERR-alpha was also identified as an adverse marker for breast cancer progression; ERR-alpha-positive tumors have a poor prognosis. To screen and to identify environmental compounds that perturb the ERR signaling pathways could provide valuable information for potential therapeutic or preventive measures in the treatment of metabolic disease. For identifying ERR agonists, ERR cell line (provided by NTP) has been used to screen LOPAC library.
The ERR cells were dispensed at 2,000 cells/5 ul/well in 1536-well white plates using a Multidrop dispenser. After the assay plates were incubated at a 37 C/5% CO2 incubator for 6 hours, 23 nL of compounds dissolved in DMSO, positive and negative controls or DMSO only was transferred to the assay plate by a pin tool. The plates were incubated at 37 C for 18 hours. 4 ul/well of One-Glo reagent was added into the assay plates using a Flying Reagent Dispenser. After 30 min incubation at room temperature, the luminescence intensity in the plates was measured using a ViewLux plate reader.
With `CN[C@H]1CC[C@@H](c2ccc(Cl)c(Cl)c2)c2ccccc21`, the molecule was called inactive.
`CCCCNC(=O)NS(=O)(=O)c1ccc(C)cc1`: the result was inactive.
In the case of `NS(=O)(=O)c1cc2c(cc1Cl)NCNS2(=O)=O`, the call was inactive.

In another experiment the test system is estrogen-related receptor alpha (ERRalpha) with PGC-1alpha coactivator, human. As to the kind of experiment: qHTS assay to identify small molecule antagonists of the estrogen related receptor signaling pathway with the pleiotropic PPARgamma coactivator (PGC) (AID 1224821; calls by dose curve;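 also: lower luminescence signal means antagonism of PGC/ERR signalling; nearly all actives have a fitted effect of over 50% in size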). The following applies: ERR/PGC reporter cell line, luciferase, antagonist mode; series mostly up to 46.1 µM. Put shortly: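 Luminescent read-out (One-Glo, 30 min at room temperature) following 18 h treatment of PGC/ERR cells at 37 C with compounds delivered in DMSO. Cells had settled 6 h at 37 C/5% CO2 before dosing.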
For `CN[C@H]1CC[C@@H](c2ccc(Cl)c(Cl)c2)c2ccccc21`, the outcome was inactive.
Take `CCCCNC(=O)NS(=O)(=O)c1ccc(C)cc1`: the outcome was inactive.
Turning to `CC(C)NCC(O)c1ccc(O)c(O)c1` (stereo unspecified), the result was inactive.
On the same count and under the same terms, under `NS(=O)(=O)c1cc2c(cc1Cl)NCNS2(=O)=O` stands “inactive”.

System in a further experiment: not listed separately
As to the kind of experiment: qHTS assay to identify small molecule antagonists of the estrogen related receptor signaling pathway with the pleiotropic PPARgamma coactivator (PGC) cell viability counter screen (AID 1224822; also: potency is read from the fitted curve at half-maximal effect). Conditions: ERR/PGC reporter cell line viability counter screen; series mostly up to 46.1 µM. An outline of the steps: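 PGC/ERR cells were seeded at 2,000 cells/well, rested 6 h at 37 C/5% CO2, then given compounds in DMSO by pin tool and incubated 17.5 h at 37 C. Viability came from CellTiter-Fluor fluorescence after 30 min.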
Turning to `Cc1cn([C@H]2C=C[C@@H](CO)O2)c(=O)[nH]c1=O`, the Potency result is “inactive”.
Turning to `O=C1NC(=O)C(c2ccccc2)(c2ccccc2)N1`, the Potency result was “inactive”.
As to `CN[C@H]1CC[C@@H](c2ccc(Cl)c(Cl)c2)c2ccccc21`, the Potency entry is “inactive”.
`CC/C(=C(\c1ccccc1)c1ccc(OCCN(C)C)cc1)c1ccccc1`: the Potency is 27.6 µM (active).
In the case of `CCCCNC(=O)NS(=O)(=O)c1ccc(C)cc1`, the Potency entry was “inactive”.
For the molecule `CC(C)NCC(O)c1ccc(O)c(O)c1` (stereo unspecified), the Potency entry was “inactive”.
For `O=c1[nH]cc(F)c(=O)[nH]1`, the Potency entry was “inactive”.
In the case of `NS(=O)(=O)c1cc2c(cc1Cl)NCNS2(=O)=O`, the Potency entry is “inactive”.

System in the next experiment: not listed separately
Description: qHTS assay to identify small molecule agonists of the estrogen related receptor signaling pathway with the pleiotropic PPARgamma coactivator (PGC) (AID 1224823). Conditions: ERR/PGC reporter cell line, luciferase agonist mode; series mostly up to 46.1 µM. An outline of the steps: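 Steps: plate PGC/ERR cells at 2,000 cells/well; incubate 6 h, 37 C/5% CO2; pin-transfer compounds (DMSO); incubate 18 h, 37 C; add One-Glo; 30 min RT; read luminescence.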
For `CCCCNC(=O)NS(=O)(=O)c1ccc(C)cc1`, the molecule was classed as inactive.
Regarding `CC(C)NCC(O)c1ccc(O)c(O)c1` (stereo unspecified), the molecule was classed as inactive.
For the molecule `NS(=O)(=O)c1cc2c(cc1Cl)NCNS2(=O)=O`, the molecule was called inactive.

System in another experiment: not listed separately
Description: qHTS assay to identify small molecule antagonists of the estrogen related receptor (ERR) signaling pathway from Tox21 library - cell viability counter screen (AID 1224834). Also: nearly all actives have a fitted effect of over 30% in size. Also: potency is read from the fitted curve at half-maximal effect. Conditions: ERR reporter cells viability, CellTiter-Fluor, 17.5 h; series mostly up to 92.4 µM. An outline of the steps: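 ERR reporter cells were plated 6 h before compound addition, then exposed to test compounds in DMSO for 17.5 h at 37 C. Viability was read as CellTiter-Fluor fluorescence after a 30-minute incubation at 37 C.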
Consider `Cc1cc(C)nc(NS(=O)(=O)c2ccc(N)cc2)n1`, for which the Potency result is “inactive”.
As to `Cc1c(C(=O)O)c(O)cc2c1C(=O)c1c(O)c([C@@H]3O[C@H](CO)[C@@H](O)[C@H](O)[C@H]3O)c(O)c(O)c1C2=O`, the Potency was 33.5 µM (active) and 27.3 µM (active).
With `CC12CCC(CC1)C(C)(C)O2`, the Potency result was “inactive”.
As to `Cc1cn([C@H]2C=C[C@@H](CO)O2)c(=O)[nH]c1=O`, the Potency result was “inactive”.
Still for that read-out and setting: under `O=C1NC(=O)C(c2ccccc2)(c2ccccc2)N1` stands “inactive”; under `O=c1[nH]cnc2c1ncn2[C@H]1CC[C@@H](CO)O1`, “inactive”; under `CN[C@H]1CC[C@@H](c2ccc(Cl)c(Cl)c2)c2ccccc21`, 29.8 µM (active).
For the molecule `O=C(Nc1ncc([N+](=O)[O-])s1)c1cccs1`, the Potency is 13.3 µM (active).
On to `COc1ccc(C(Cl)=C(c2ccc(OC)cc2)c2ccc(OC)cc2)cc1`, for which the Potency result is “inactive”.
Regarding `CC/C(=C(\c1ccccc1)c1ccc(OCCN(C)C)cc1)c1ccccc1`, the Potency is 54.4 µM (active) and 54.9 µM (active) and 61.1 µM (active).
Same read-out and setting: under `CCCCNC(=O)NS(=O)(=O)c1ccc(C)cc1` stands “inactive”; under `Nc1c(N=Nc2ccc(-c3ccc(N=Nc4cc(S(=O)(=O)O)c5ccccc5c4N)cc3)cc2)cc(S(=O)(=O)O)c2ccccc12`, 21.7 µM (active).
On to `CCCCCCCC(=O)OCC(COC(=O)CCCCCCC)OC(=O)CCCCCCC`, for which the Potency result is “inactive”.
For the molecule `CNNCc1ccc(C(=O)NC(C)C)cc1`, the Potency entry was “inactive”.
The same measure, in the same setting: then `O=C1NS(=O)(=O)c2ccccc21`, with “inactive”.
The same measure, in the same setting: under `C=C(C)C(=O)OCC(C)O` (stereo unspecified) stands “inactive”.
Still for that read-out and setting: then `O=C1O[C@H]([C@@H](O)CO)C(O)=C1O`, with “inactive”; and `NC(=O)n1c(O)c(C(=O)c2cccs2)c2cc(Cl)ccc21`, with 23.7 µM (active).
On to `C/C=C/C=C/C(=O)O`, for which the Potency result was “inactive”.
As for `CN(C)C(=S)SC(=S)N(C)C`, the Potency was 1.98 µM (active) and 1.54 µM (active) and 1.68 µM (active).
`O=C(O)CC(O)C(=O)O` (stereo unspecified): the Potency result was “inactive”.
In the case of `O=S1(=O)OC(c2ccc(O)cc2)(c2ccc(O)cc2)c2ccccc21`, the Potency is 27.3 µM (active) and 18.8 µM (active).
Still for that read-out and setting: then `CCCC[P+](CCCC)(CCCC)CCCC`, with “inactive”; and `CCCCOC(=O)c1ccc(O)cc1`, with “inactive”.
Still for that read-out and setting: then `CC(C)NCC(O)c1ccc(O)c(O)c1` (stereo unspecified), with “inactive”; and `CCCCCCc1ccc(O)cc1O`, with 61.3 µM (active); and `O=c1[nH]cc(F)c(=O)[nH]1`, with 31.8 µM (active) and inactive.
Same read-out and setting: then `CC(=O)C(=O)O`, with “inactive”; and `NS(=O)(=O)c1cc2c(cc1Cl)NCNS2(=O)=O`, with “inactive”.
